Screening results (PubChem BioAssay)
TSHR antagonist – Antagonists of the Thyroid Stimulating Hormone Receptor: HTS campaign; TSHR-expressing cells, TSH-stimulated cAMP HTRF, 2 h; stronger effect = lower value; activity change, negative = inhibition, % at 11.5 µM; 0.2% of 330,000 active;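 active = activity change below a set negative limit, meaning inhibition stronger than a set level, cut at about -70% in these data; inconclusive = activity change between two set negative limits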; note: % is set by controls: 0 for no effect and ±100 for the full control effect
Target sequence (P16473 whole entry, looked up): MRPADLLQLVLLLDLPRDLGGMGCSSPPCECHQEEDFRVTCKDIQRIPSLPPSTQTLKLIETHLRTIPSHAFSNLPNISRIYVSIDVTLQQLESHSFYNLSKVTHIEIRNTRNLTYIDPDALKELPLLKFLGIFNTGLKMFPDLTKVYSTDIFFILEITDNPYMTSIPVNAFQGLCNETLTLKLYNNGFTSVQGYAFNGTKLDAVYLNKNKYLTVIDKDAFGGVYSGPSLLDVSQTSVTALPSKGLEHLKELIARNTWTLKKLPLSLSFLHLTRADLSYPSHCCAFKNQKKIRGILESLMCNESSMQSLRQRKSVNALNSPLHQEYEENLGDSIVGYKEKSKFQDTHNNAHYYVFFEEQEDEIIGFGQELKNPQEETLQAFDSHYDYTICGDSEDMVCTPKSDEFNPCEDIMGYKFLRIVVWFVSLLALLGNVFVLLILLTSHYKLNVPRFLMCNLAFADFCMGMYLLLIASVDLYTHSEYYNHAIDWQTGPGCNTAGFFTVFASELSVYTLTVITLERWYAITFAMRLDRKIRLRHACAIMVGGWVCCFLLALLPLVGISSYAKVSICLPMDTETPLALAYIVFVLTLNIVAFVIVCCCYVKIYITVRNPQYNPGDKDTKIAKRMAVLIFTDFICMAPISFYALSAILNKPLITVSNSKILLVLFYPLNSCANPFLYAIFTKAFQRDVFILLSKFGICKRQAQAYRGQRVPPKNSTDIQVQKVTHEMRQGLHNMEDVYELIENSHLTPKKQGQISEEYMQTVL
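TSHR-expressing cells, 200/well, pre-treated with compound, then stimulated with EC80 TSH (4nM final) for 2 hours at 37 deg C. cAMP measured by competitive HTRF: anti-cAMP cryptate antibody in lysis buffer plus cAMP-d2, read after 30 minutes at room temperature.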
B2AR arrestin – qHTS assay of beta-arrestin-biased ligands of beta2-adrenergic receptor. 0.02% of 330,000 active. Potency, µM (top dose mostly 46.1 µM), inactives show at the top dose activation, hits mostly activators. beta-arrestin recruitment to beta2AR, cell-based reporter; active = well fitted activation curve with a large enough effect; inconclusive = small, poorly fitted or top-dose-only effect;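 note: potency is the fitted concentration of half-maximal effect; 0% = DMSO controls and full agonism = EC100 isoproterenol or metaproterenol; nearly all actives have a fitted effect of over 65% in size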
D3 antag – qHTS of D3 Dopamine Receptor Antagonist: qHTS | 2.5% of 360,000 active | max response, negative = inhibition, % | D3R cells, DiscoveRx beta-arrestin luminescence, antagonist mode; stronger effect = lower value | D(3) dopamine receptor (Homo sapiens), P35462 | AID 652054, 2013; in the data active = max response below about -50%; inconclusive = no clear call, values can overlap the other calls; note: % is set by controls: 0 for no effect and ±100 for the full control effect
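Cells plated overnight at 1500 cells/well, then exposed to library compounds with dopamine controls for 90 minutes at 37 degrees C. DiscoveRx reagent added for 30–60 minutes at room temperature; luminescence read, quantitative HTS format.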
D3 ag – qHTS of D3 Dopamine Receptor Agonist: qHTS. D(3) dopamine receptor (Homo sapiens), P35462. D3R DiscoveRx beta-arrestin cells, luminescence, 90 min. max activation, %. 0.58% of 410,000 active. AID 652048, 2013; in the data active = max activation above about 30%; note: 0% is about no effect
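Agonist mode: compounds and dopamine controls were applied to plated cells for 90 min at 37 degrees C after an overnight attachment at 1500 cells/well. Luminescent read-out followed 30 - 60 minutes at room temperature with DiscoveRx detection reagent.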
* hit, by the source's call; ? = inconclusive; . = not tested or not shown. Rows were chosen to be rich in hits. Some 2.9% of all compounds tested hit in one or more screens of this group.

SMILES	TSHR antagonist	B2AR arrestin	D3 antag	D3 ag
O=C(c1ccc(OC2CCN(CCc3ccccc3)CC2)cc1)N1CCCC(O)C1 (centres undefined)	-12	-1%	-8	-11
COc1ccc(C=C(C(C)=O)C(C)=O)cc1OC	3	0%	-50*	2
COc1ccc(CCC(C)NC2C3CC4CC(C3)CC2C4)cc1 (centres undefined)	-4	0%	-97*	-60
COc1ccc(N(C)S(=O)(=O)c2cccc3cccnc23)c(OC)c1	-5	0%	34	31*
Cc1[nH]n(-c2ccccc2)c(=O)c1C=Nc1ccc2[nH]c(=O)[nH]c2c1	-1	-1%	-7	-8
CCN(CC)CCCNC(=O)c1nn(-c2ccc(OC)c(Cl)c2)c(=O)c2c1c1ccccc1n2C	.	.	.	-4
Cc1ccc([N+](=O)[O-])c(OCCCN2CCCCCC2)c1	14	0%	?	-11
O=C1OC(OC(=O)c2cccnc2Nc2cccc(C(F)(F)F)c2)c2ccccc21 (centres undefined)	.	.	.	3
O=[N+]([O-])c1cc([N+](=O)[O-])c2cc3ccccc3nc2c1	-17	?	-80*	-28
Clc1ccc(N2CCN(Cc3c[nH]c4ncccc34)CC2)cc1	9	0%	-78*	.
Cc1ccc(Cl)cc1-n1c(=O)cc(N2CCN(c3ccc(F)cc3)CC2)[nH]c1=O	.	.	.	9
CCCSc1ncc(Cl)c(C(=O)N(Cc2ccc(N(C)C)cc2)C2CCS(=O)(=O)C2)n1 (centres undefined)	.	.	.	5
CC(C)CCNC(=O)C(=O)Nc1cc2c3c(c1)CCC(=O)N3CCC2	10	-1%	2	4
COC(C[C@H]1O[C@@H]1C(=O)COCc1ccccc1)OC	.	.	-5	32*
COc1ccc(-c2nnc(Nc3nc4c(OC)cccc4s3)o2)c(OC)c1	-11	6%	-68*	-4
Cc1ccc(C(=O)NCC(c2cccs2)S(=O)(=O)c2cccs2)cc1 (centres undefined)	.	.	.	-5
CC(=O)CCc1ccc(OCCCCN2CCC(Cc3ccccc3)CC2)cc1	6	0%	?	-11
COc1ccnc2c1c(=O)n(Cc1cccc(Cl)c1)c(=O)n2C	-7	0%	9	4
CC(C)C[C@H]1CN([C@@H](Cc2ccccc2)CN2CCC[C@@H]2CN2C(=O)C(=O)NC[C@@H]2Cc2ccccc2)C(=O)C(=O)N1CC1CCCCC1	.	.	-5	-5
CCNCCNc1ccc(Cl)cc1[N+](=O)[O-]	.	.	-75*	-11
O=C(Nc1ccccc1C(=O)N1CCCCC1)c1nsc2ccccc12	.	.	.	-11
CCCN1CCN(C(=O)c2noc3c2COc2ccc(C)cc2-3)CC1	0	-1%	-64*	0
COc1ccc(-c2cc(=O)c3c(O)c(OC)c(OC)c(OC)c3o2)cc1	.	.	18	12
COC(=O)c1ccc2c(=O)n(CCCCCC(=O)N3CCN(c4cc(Cl)ccc4C)CC3)c(=O)[nH]c2c1	.	.	.	8
O=C(O)C1C2C=CC(C2)C1C(=O)NC1CCS(=O)(=O)C1 (centres undefined)	4	0%	-102*	6
SMILES	TSHR antagonist	B2AR arrestin	D3 antag	D3 ag
COc1ccc(NC(=O)CN(C)C(=O)/C=C/c2cn(-c3ccccc3)nc2-c2ccc(C)cc2)cc1	22	0%	-55*	-2
CCN(c1cccc(C(F)(F)F)c1)S(=O)(=O)c1ccc2c(c1)CCN2C(C)=O	-11	0%	-62*	0
CCC(C)Sc1cccc(-c2nc3ccc(Cl)cn3c2NCc2ccccc2)c1 (centres undefined)	-22	0%	-22	0
CNC(=O)c1cc2n(n1)CCCN(Cc1ccc(F)cc1)C2=O	.	.	.	2
O=C(NCC(c1ccco1)N1CCN(c2ccccc2F)CC1)c1ccco1 (centres undefined)	4	0%	2	39*
COc1cc(C2=Nc3ccc(Br)cc3C(c3ccccc3)N2CC(=O)NN)cc(OC)c1OC (centres undefined)	2	0%	-51*	-14
Cc1nnc(NC(=O)CSc2ncnc3c2cnn3-c2ccccc2C)s1	-2	0%	-63*	6
COc1cc(/C=C/c2ccc3c([N+](=O)[O-])cccc3n2)ccc1OCC(=O)O	-11	0%	-8	1
